12-LOX inh: blocks human arachidonate 12S-lipoxygenase | Potency, µM (titrated, usually from 108 µM), actives largely listed as inhibitors | 580,000 tested, 1.1% active | purified 12hLO, xylenol orange hydroperoxide absorbance | P18054
Target sequence (P18054 whole entry, looked up): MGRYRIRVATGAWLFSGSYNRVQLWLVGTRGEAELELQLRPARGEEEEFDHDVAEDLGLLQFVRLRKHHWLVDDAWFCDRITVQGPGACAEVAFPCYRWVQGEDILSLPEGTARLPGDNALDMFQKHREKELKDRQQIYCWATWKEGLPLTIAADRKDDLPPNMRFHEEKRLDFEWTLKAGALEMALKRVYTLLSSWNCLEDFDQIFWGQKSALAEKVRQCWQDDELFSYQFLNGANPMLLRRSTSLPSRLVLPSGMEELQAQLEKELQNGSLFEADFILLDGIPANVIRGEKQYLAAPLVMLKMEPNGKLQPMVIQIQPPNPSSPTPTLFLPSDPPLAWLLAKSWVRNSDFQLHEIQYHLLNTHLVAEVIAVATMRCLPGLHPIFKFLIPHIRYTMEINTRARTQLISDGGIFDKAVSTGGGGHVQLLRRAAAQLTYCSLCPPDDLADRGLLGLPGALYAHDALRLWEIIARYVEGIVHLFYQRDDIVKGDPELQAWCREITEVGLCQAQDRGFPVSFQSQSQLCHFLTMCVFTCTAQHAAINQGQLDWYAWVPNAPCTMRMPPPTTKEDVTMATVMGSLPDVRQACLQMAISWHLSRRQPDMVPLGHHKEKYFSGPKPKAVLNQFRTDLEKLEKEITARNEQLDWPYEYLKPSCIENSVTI
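Hydroperoxide product was detected by ferrous iron/xylenol orange as the 573 to 405 nm absorbance ratio. Arachidonic acid at 40 uM (final) was turned over for 30 min at room temperature by 150 nM human 12hLO, pH 7.0 Hepes buffer, after 15 min compound preincubation.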
TDP1 cell CPT: DT40-hTDP1 cell growth loss with CPT; 420,000 tested, 12% active; Potency, µM (titrated, usually from 46.2 µM), most hits filed as inhibitors; chicken DT40 Tdp1-/-;hTDP1 cells + 20 nM CPT, ATP luminescence, 48 h; note: nearly all actives have a fitted effect of over 55% in size
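Cell growth measured by CellTiter-Glo luminescence after a minimum 48 h, 37 C compound exposure with 20 nM CPT in Tdp1-knockout DT40 cells stably expressing hTDP1, seeded 400/well; qHTS titration format.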
HT1080-NT tox: kills 2HG-producing HT-1080-NT fibrosarcoma cells; 360,000 tested, 1.6% active; Potency, µM (doses to about 46.1 µM), most hits filed as cytotoxic; HT-1080-NT fibrosarcoma viability, CellTiter-Glo ATP luminescence, 48 h;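 note: NT is the 2HG producing partner of a matched IDH1 knockdown line; nearly all actives have a fitted effect of over 55% in size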
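Compounds were tested in concentration-response format on HT-1080-NT cells for 48 hours at 37 degrees C. Cell viability came from CellTiter-Glo luminescence; curves were classified by r2, response magnitude and activity.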
HT1080 IDH1KD tx: HT-1080 IDH1 knockdown cell toxicity (counter line); HT-1080 IDH1 knockdown viability, ATP luminescence, 48 h; Potency, µM (doses to about 46.1 µM), most hits filed as cytotoxic; 360,000 tested, 2% active
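HT-1080-IDH1KD cells (IDH1 knocked down), 750/well in RPMI with 5% FBS, treated with compound 48 h at 37 degrees C. Viability by CellTiter-Glo luminescence, normalised to DMSO and no-cell wells; concentration-response curves classed.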
IL-1B inflam inh: inhibitors of inflammasome signaling (IL-1 beta secretion); THP-1 LPS/ATP IL-1B secretion, AlphaLISA, 16 h; stronger effect = lower value; activity change, % at 57.5 µM; 360,000 tested, 4.7% active; AID 743279; in the data active = activity change below about -50%; inconclusive = mostly about -30% to -49%
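Secreted IL-1B measured by AlphaLISA bead assay after 16 h compound exposure of THP-1 cells; compounds (final up to 57.5 uM) added 1 h before LPS (250 ng/mL) and ATP (1.25 mM) stimulation; lower signal means less secretion.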
DT40 TDP1 no CPT: qHTS for Inhibitors of human tyrosyl-DNA phosphodiesterase 1 (TDP1): qHTS in cells in absence of CPT; DT40 Tdp1-/- hTDP1 cells, no CPT, ATP luminescence, 48 h; 420,000 tested, 15% active; AID 686978, 2013; Potency, µM (titrated, usually from 46.2 µM), usual class: inhibitors; note: nearly all actives have a fitted effect of over 55% in size
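Compound effects on proliferation are scored in DT40 Tdp1-/-;hTDP1 cells in the absence of CPT. ATP levels (CellTiter-Glo luminescence) are recorded after a ≥48 hr, 37 °C incubation.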
Each line names hits and unclear results; the compound was inactive in the other large screens. The sample as a whole holds a higher share of hits than the screen did. Unless noted, calls come from the whole dose curve; as a rule, active = well fitted curve in the direction sought with a large enough effect; inconclusive = small, poorly fitted or top-dose-only effect, or another doubt; inactive = no such curve, though single readings can be large; an effect the other way counts as inactive or inconclusive.

CCOC(=O)c1ccc(NC(=O)CCc2nc(-c3ccccc3Cl)no2)cc1	TDP1 cell CPT 16µM, HT1080-NT tox inconclusive, HT1080 IDH1KD tx inconclusive, DT40 TDP1 no CPT 15µM
CN(C)Cc1c(C(=O)N/N=C/c2ccccc2OCc2c(F)cccc2Cl)nnn1-c1nonc1N	TDP1 cell CPT 4.1µM, HT1080-NT tox 12µM, HT1080 IDH1KD tx 8.2µM, DT40 TDP1 no CPT 5.2µM
COC(=O)C1(NC(=O)C2CCCO2)CCCCCC1 (configuration not stated)	none (no result: TDP1 cell CPT, HT1080-NT tox, HT1080 IDH1KD tx, IL-1B inflam inh, DT40 TDP1 no CPT)
CCn1c(O)c(/C=C2\C=Nc3ccccc32)sc1=Nc1ccccc1	TDP1 cell CPT 10µM, DT40 TDP1 no CPT 12µM
Cc1cccc(NC(=O)CCN2C(=O)C3C4C=CC(C4)C3C2=O)n1 (configuration not stated)	TDP1 cell CPT 16µM, DT40 TDP1 no CPT 23µM
CCOC(=O)c1cc(-c2ccccn2)nc2c1c(=O)[nH]c(=O)n2CCOC	none (no result: TDP1 cell CPT, HT1080-NT tox, HT1080 IDH1KD tx, IL-1B inflam inh, DT40 TDP1 no CPT)
O=C(NCCCNC(=O)c1c(Cl)cccc1Cl)c1c(Cl)cccc1Cl	none
CCOC(=O)c1c(-c2ccc(OC)cc2)csc1NC(=O)CNC(C)(C)C	none (no result: TDP1 cell CPT, HT1080-NT tox, HT1080 IDH1KD tx, IL-1B inflam inh, DT40 TDP1 no CPT)
C=C(C)c1cccc(C(C)(C)NC(=O)N2CCN(C/C=C/c3ccccc3)CC2)c1	TDP1 cell CPT 23.1µM, IL-1B inflam inh inconclusive, DT40 TDP1 no CPT 23.1µM
Cc1cc(F)ccc1NCc1ccccc1-c1nnc(-c2ccccc2Cl)o1	TDP1 cell CPT inconclusive, DT40 TDP1 no CPT 21µM (no result: HT1080-NT tox, HT1080 IDH1KD tx, IL-1B inflam inh)
O=c1c(Cl)c(N2CCN(c3ccccc3)CC2)cnn1C12CC3CC(CC(C3)C1)C2	TDP1 cell CPT 26µM, HT1080-NT tox inconclusive, HT1080 IDH1KD tx inconclusive, DT40 TDP1 no CPT 23µM
CC(CNC(=O)c1cc2cc(S(=O)(=O)N3CCCCC3)ccc2n1C)c1ccccc1 (configuration not stated)	TDP1 cell CPT 3.3µM, DT40 TDP1 no CPT 12µM (no result: HT1080-NT tox, HT1080 IDH1KD tx, IL-1B inflam inh)
CC(=O)OC(c1nc2ccccc2c(=O)n1C1CC2(OC1=O)c1ccccc1N1C(=O)C(C)(C)N(O)C12)C(C)C (configuration not stated)	12-LOX inh inconclusive, TDP1 cell CPT 16.4µM, DT40 TDP1 no CPT 20.6µM
CCOc1ccc(NC(=O)N2CC=C(c3c[nH]c4ccccc34)CC2)cc1	TDP1 cell CPT 3.7µM, DT40 TDP1 no CPT 2.3µM (no result: HT1080-NT tox, HT1080 IDH1KD tx, IL-1B inflam inh)
COc1ccc(CCNC(=O)Cn2c(=O)n(-c3ccc(C)c(F)c3)c(=O)c3sccc32)cc1OC	TDP1 cell CPT 9.2µM, DT40 TDP1 no CPT 15µM
O=C(CN1CCN(c2ccc(Cl)cc2)CC1)NCc1ccccc1	TDP1 cell CPT inconclusive, IL-1B inflam inh -61, DT40 TDP1 no CPT inconclusive
CCNC(=S)N/N=C(\C)c1ccc2ccccc2c1OC(F)F	12-LOX inh 40µM, TDP1 cell CPT 23µM, DT40 TDP1 no CPT 16µM
O=C(NCc1cccnc1)c1ccc(-c2cc3ccccc3oc2=O)cc1	TDP1 cell CPT 11.6µM, HT1080-NT tox inconclusive, HT1080 IDH1KD tx inconclusive, DT40 TDP1 no CPT inconclusive
CCOc1ccc(CCNC(=O)Cn2c(-c3cccs3)cc3ccccc32)cc1OCC	TDP1 cell CPT inconclusive, DT40 TDP1 no CPT inconclusive (no result: HT1080-NT tox, HT1080 IDH1KD tx, IL-1B inflam inh)
CCC(C)[C@H]1CN=C(N)N1CCc1cccc(F)c1 (some centres not stated)	TDP1 cell CPT 18µM, DT40 TDP1 no CPT 13µM
Cc1c(Cl)cccc1Nc1nc(N)nc(CN2CCc3ccccc3C2)n1	IL-1B inflam inh inconclusive
COc1cccc(NS(=O)(=O)c2ccc(Br)s2)c1	none
N=c1sccn1CC(=O)Nc1cccc(S(=O)(=O)N2CCCCCC2)c1	TDP1 cell CPT inconclusive, DT40 TDP1 no CPT 21µM
COc1cccc(C(=O)CC(CC(=O)c2cccc(OC)c2)c2ccccc2C(=O)O)c1	none (no result: TDP1 cell CPT, HT1080-NT tox, HT1080 IDH1KD tx, IL-1B inflam inh, DT40 TDP1 no CPT)

From PubChem BioAssay
